Data taken from PubChem BioAssay.
Activity calls are given as the source filed them.

How the values were obtained:
[1] = tested on: Human papillomavirus type 1a protein E7 (residues 44-93); test: small molecules binding HPV E7 44-93 – biochemical, small-molecule microarray, residues 44-93, 635 nm fluorescence, primary screen (AID 1108); settings: fluorescence 635 nm, higher = more signal;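 further: E7 fragment applied at 1 µg/mL in TBST for 1 h at 4 C; score combines spot fluorescence with its signal to noise ratio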
[2] = hepatitis C replication reporter changes, two-sided – Huh7 cells, luciferase reporter, HCV replication inhibitor project, primary screen (AID 1109); settings: Huh7 HCV replicon luciferase reporter, 48 h; higher = more signal;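 further: huh7 hepatoma cells harbouring a luciferase neomycin HCV replicon reporter; luciferase luminescence as measure of HCV replicon replication; test concentration not given here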
[3] = target: Left-right determination factor 2 (Homo sapiens) (UniProt O00292); test: small molecules binding LEFTY2 protein – biochemical, small-molecule microarray, 635 nm fluorescence scan, primary screen (AID 1110); settings: higher = more signal
Sequence of Left-right determination factor 2 (Homo sapiens) (O00292 whole entry, looked up): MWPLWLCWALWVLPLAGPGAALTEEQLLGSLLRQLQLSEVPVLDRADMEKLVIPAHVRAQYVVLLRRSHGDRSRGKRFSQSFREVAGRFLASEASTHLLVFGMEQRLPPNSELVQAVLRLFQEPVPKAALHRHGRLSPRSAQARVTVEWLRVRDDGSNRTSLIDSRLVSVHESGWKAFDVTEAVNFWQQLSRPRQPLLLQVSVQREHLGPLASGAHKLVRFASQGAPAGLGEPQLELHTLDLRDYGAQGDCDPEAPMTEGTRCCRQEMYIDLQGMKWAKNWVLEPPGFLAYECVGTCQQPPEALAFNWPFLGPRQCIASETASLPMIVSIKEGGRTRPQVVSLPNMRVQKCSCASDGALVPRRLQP

[4] = target: Calmodulin-1 (Homo sapiens) (UniProt P0DP23); test: small molecules binding calmodulin-1 with EGTA – biochemical, small-molecule microarray, Cy5-labelled CALM1, profiling panel (AID 1111); settings: Cy5-CALM1 binding fluorescence, higher = more signal;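 further: labelled calmodulin applied in Tris saline Tween buffer holding calcium plus EGTA and DTT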
[5] = target: Calmodulin-1 (Homo sapiens) (UniProt P0DP23); test: small molecules binding Ca-loaded calmodulin-1 – biochemical, small-molecule microarray, Cy5-labelled CALM1, plus calcium, artefact control for SMM control-protein annotation, profiling panel (AID 1112); settings: Cy5-CALM1 binding fluorescence, higher = more signal;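 further: score merges spot fluorescence with signal to noise from triplicate slides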
[6] = probe aWnt5a binding to arrayed compounds – biochemical, biotinylated probe, 635/667 nm fluorescence, primary screen (AID 1113); settings: small-molecule microarray, higher = more signal;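 further: score merges 667 nm fluorescence intensity with signal-to-noise per printed feature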
[7] = probe aShh binding to arrayed compounds – biochemical, biotinylated probe, 635/667 nm fluorescence, primary screen (AID 1114); settings: small-molecule microarray, higher = more signal;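 further: probe is biotin-labelled aShh protein from a stem cell growth factor screen; measures binding of labelled protein to compounds printed on the slide; score merges feature fluorescence at 667 nm with signal-to-noise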
[8] = probe aNog binding to arrayed compounds – biochemical, biotinylated probe, 635/667 nm fluorescence, primary screen (AID 1115); settings: small-molecule microarray, higher = more signal;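 further: probe is biotinylated aNog protein used at 0.15 µg/mL for 1 h at 4 C; z-score combines 667 nm fluorescence of each spot with its signal to noise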
[9] = target: Torsin-1A-interacting protein 1 (Homo sapiens) (UniProt Q5JTV8); test: compound microarray binding of lysate hLAP1 – cell lysate, small-molecule microarray, COS7 lysate, 635/667 nm fluorescence, primary screen (AID 1116); settings: 635 nm fluorescence, higher = more signal
Sequence of Torsin-1A-interacting protein 1 (Homo sapiens) (Q5JTV8 whole entry, looked up): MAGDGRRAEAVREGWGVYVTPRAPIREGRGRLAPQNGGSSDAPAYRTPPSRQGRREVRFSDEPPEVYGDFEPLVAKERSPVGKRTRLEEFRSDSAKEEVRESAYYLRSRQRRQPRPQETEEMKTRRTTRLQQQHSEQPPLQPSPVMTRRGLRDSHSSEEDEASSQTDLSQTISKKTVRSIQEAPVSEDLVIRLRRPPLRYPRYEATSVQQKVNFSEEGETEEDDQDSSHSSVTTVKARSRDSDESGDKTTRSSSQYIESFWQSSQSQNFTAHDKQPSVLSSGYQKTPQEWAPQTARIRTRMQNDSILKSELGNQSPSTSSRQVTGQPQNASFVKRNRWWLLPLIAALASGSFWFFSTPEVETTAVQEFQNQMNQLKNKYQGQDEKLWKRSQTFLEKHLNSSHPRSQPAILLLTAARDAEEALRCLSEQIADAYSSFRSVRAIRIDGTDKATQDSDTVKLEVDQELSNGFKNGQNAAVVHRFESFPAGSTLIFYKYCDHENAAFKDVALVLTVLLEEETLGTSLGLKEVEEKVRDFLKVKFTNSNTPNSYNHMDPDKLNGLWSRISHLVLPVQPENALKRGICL

[10] = target: Alpha-bungarotoxin (Bungarus multicinctus) (UniProt P60615); test: compounds binding labelled alpha-BTX control protein – biochemical, small-molecule microarray, Alexa647 label, 635/667 nm fluorescence, artefact control for SMM control protein annotation, profiling panel (AID 1117); settings: alpha-BTX-A647 binding fluorescence, higher = more signal
Sequence of Alpha-bungarotoxin (Bungarus multicinctus) (P60615 whole entry, looked up): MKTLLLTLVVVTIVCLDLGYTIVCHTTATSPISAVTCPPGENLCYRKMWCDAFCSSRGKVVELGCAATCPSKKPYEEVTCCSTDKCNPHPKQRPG

[11] = target: Albumin (Bos taurus) (UniProt P02769); test: compounds binding labelled BSA control protein – biochemical, small-molecule microarray, Alexa647 label, 635/667 nm fluorescence, artefact control for SMM control protein annotation, profiling panel (AID 1118); settings: BSA-A647 binding, fluorescence 635 nm, higher = more signal;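 further: score merges 667 nm emission intensity and signal-to-noise per printed compound spot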
Sequence of Albumin (Bos taurus) (P02769 whole entry, looked up): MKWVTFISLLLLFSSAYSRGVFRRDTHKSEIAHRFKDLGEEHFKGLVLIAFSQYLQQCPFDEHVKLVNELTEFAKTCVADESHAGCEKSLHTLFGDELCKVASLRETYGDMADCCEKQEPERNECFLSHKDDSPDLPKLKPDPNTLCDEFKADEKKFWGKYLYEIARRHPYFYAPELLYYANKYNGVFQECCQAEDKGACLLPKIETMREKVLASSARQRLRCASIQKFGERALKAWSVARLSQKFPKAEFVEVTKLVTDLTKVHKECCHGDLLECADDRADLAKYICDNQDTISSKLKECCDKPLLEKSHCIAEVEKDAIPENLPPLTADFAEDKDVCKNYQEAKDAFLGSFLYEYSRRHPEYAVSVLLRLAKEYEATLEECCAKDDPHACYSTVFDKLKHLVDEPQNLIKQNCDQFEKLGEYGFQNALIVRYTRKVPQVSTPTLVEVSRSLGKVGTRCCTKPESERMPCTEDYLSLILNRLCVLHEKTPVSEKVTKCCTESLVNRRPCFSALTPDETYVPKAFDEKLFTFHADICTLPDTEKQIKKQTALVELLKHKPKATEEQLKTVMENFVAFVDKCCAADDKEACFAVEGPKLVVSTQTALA

[12] = probe aXIP binding to arrayed compounds – biochemical, NeuroSMM set, 635/667 nm fluorescence, primary screen (AID 1119); settings: small-molecule microarray, higher = more signal, called active from +8 up or from −8 down;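 further: probe is the protein aXip251-270 applied at 1 µg/mL to compound-printed slides; binding of probe to printed compounds measured as 667 nm fluorescence plus signal to noise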
[13] = probe aNOTCH3 binding on compound microarray – biochemical, small-molecule microarray, 635/667 nm fluorescence, primary screen (AID 1120); settings: higher = more signal;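 further: probe is a biotin-tagged antibody raised against NOTCH3 rather than NOTCH3 protein; score merges spot fluorescence near 667 nm with spot signal to noise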
[14] = probe aNOTCH2 binding on compound microarray – biochemical, small-molecule microarray, 635/667 nm fluorescence, primary screen (AID 1121); settings: higher = more signal;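 further: score merges feature fluorescence read at 667 nm with its signal to noise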
[15] = target: Carbonic anhydrase 2 (Homo sapiens) (UniProt P00918); test: compounds binding carbonic anhydrase 2 – biochemical, small-molecule microarray, Alexa647-labelled CAII, profiling panel (AID 1122); settings: CAII-A647 binding fluorescence, higher = more signal
[16] = COS7 lysate on small-molecule microarray, probe aHis, 635 nm (AID 1123); settings: COS7 cell lysate, fluorescence, higher = more signal;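 further: z-score combines 667nm fluorescence intensity with signal-to-noise per printed compound spot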
[17] = probe aLAP1 signal on lysate-treated microarray – cell lysate, small-molecule microarray, COS7 lysate, primary screen (AID 1124); settings: probe aLAP1, fluorescence, higher = more signal;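 further: lysate comes from COS7 cells expressing LAP1 and is applied at 0.3 µg/mL; score merges spot fluorescence near 667 nm with signal-to-noise over triplicate slides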
[18] = tested on: Sam68 (KHDRBS1); test: compounds binding KHDRBS1 protein – biochemical, small-molecule microarray, 635 nm fluorescence, primary screen (AID 1125); settings: higher = more signal;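 further: score merges 667 nm channel intensity with signal to noise over triplicate slides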
[19] = tested on: Chordin-like protein 2 (CHRDL2); test: compounds binding chordin-like 2 – biochemical, small-molecule microarray, 635 nm fluorescence, primary screen (AID 1126); settings: fluorescence 635 nm, higher = more signal;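 further: printed compound slides probed with Chrdl2 protein at 4 µg/mL for 1 h at 4 C; score merges 667 nm emission intensity with signal to noise over three replicate slides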
[20] = target: Concanavalin-A (Canavalia ensiformis) (UniProt P02866); test: compounds binding concanavalin A lectin – biochemical, small-molecule microarray, Alexa647 label, 635 nm, artefact control for SMM control protein annotation, primary screen (AID 1127); settings: ConA-A647 binding fluorescence, higher = more signal;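 further: z combines 667 nm emission intensity with signal-to-noise across three replicate slides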
Sequence of Concanavalin-A (Canavalia ensiformis) (P02866 whole entry, looked up): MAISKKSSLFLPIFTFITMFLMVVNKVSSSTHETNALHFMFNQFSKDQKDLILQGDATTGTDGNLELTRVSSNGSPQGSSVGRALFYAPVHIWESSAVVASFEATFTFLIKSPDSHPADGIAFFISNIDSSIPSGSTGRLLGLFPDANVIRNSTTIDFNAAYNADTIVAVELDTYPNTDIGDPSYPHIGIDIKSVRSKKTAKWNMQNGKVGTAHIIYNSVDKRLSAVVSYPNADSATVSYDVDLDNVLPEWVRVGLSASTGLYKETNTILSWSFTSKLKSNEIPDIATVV

Row | SMILES | composite z-score [1] | z-score [2] | composite z-score [3] | composite z-score [4] | composite z-score [5] | composite z-score [6] | composite z-score [7] | composite z-score [8] | composite z-score [9] | composite z-score [10] | composite z-score [11] | composite Z-score [12] | composite z-score [13] | composite z-score [14] | composite z-score [15] | composite z-score [16] | composite z-score [17] | composite z-score [18] | composite z-score [19] | composite z-score [20]
1 | CO[C@H]1COC(=O)CC=C[C@H](C)COC(=O)[C@@H](C)NC(=O)CC=C[C@@H]1C | -1.45 | -1.83 | 1.54 | -1.13 | -2.44 | -0.0816 | -0.0035 | -0.137 | 0.621 | 0.13 | -0.854 | 0.842 (inactive) | -0.179 | -0.14 | -0.532 | -1.13 | 0.487 | 0.339 | 1.56 | -0.582
2 | CC(CCN1CCCc2nc(C)c(C)cc21)=NO[C@@H](C)c1cc(-c2c(C)cc(C)cc2C)no1 | 0.788 | -0.414 | 0.231 | 0.446 | -0.17 | -0.101 | 0.0952 | 0.173 | 0.601 | 0.494 | 0.177 | 0.121 (inactive) | 0.0789 | -0.0668 | 0.0276 | 0.517 | 0.138 | 1.04 | 0.9 | 0.778
3 | CC(C)(C)N1C(=O)[C@H]2[C@H]3[C@H](O)[C@H](O)CC(=O)[C@@H]3CC[C@H]2C1=O | 0.3 | 0.6 | 0.709 | -0.339 | -0.518 | -0.0125 | 0.0121 | -0.108 | 0.804 | 0.106 | 0.061 | 0.302 (inactive) | -0.0918 | 0.0811 | 0.113 | 0.113 | 0.102 | 0.0236 | 0.265 | 0.395
4 | C#CCCCON=C1C[C@@H](O)[C@@H](O)[C@@H]2[C@@H]3C(=O)N(C(C)(C)C)C(=O)[C@@H]3CC[C@@H]12 | 0.0592 | 1.17 | -0.442 | -0.389 | -0.165 | -0.0721 | -0.338 | 0.305 | 0.805 | 0.323 | 0.0601 | -0.0448 (inactive) | 0.0137 | -0.123 | -0.219 | 0.496 | 0.485 | -0.161 | 0.888 | -0.616
5 | CO[C@H]1COC(=O)[C@@H](Cc2ccccc2)NC(=O)[C@@H](C)COC(=O)CCC[C@@H]1C | -0.573 | -2.38 | 0.455 | -0.273 | -0.679 | -0.0478 | 0.0278 | -0.412 | 0.29 | 0.273 | 0.516 | -0.112 (inactive) | 0.0257 | -0.132 | -0.248 | 0.0267 | -0.0452 | 0.179 | 0.295 | -0.171
